# Reference: PubChem BioAssay AID922 (National Center for Advancing Translational Sciences (NCATS), 2007)
# Inconclusive results are not listed. Activity calls are given as the source filed them. The call rests on the fitted dose curve; in most records, active means well fitted inhibition curve with a large enough effect in the signal ratio, with a control signal flat; inconclusive means small, poorly fitted or top-dose-only effect, or effect the other way; inactive means flat fitted curve, though single readings scatter; the % refers to the signal ratio.
# Experiment: Confirmation Concentration-Response Assay for Identification of Small Molecule Antagonists of Stat Signaling Pathway
# Conditions: SIE-bla cells, IL-6 stimulated, beta-lactamase ratio, 5 h
# Excerpt: NIH Molecular Libraries Screening Centers Network [MLSCN] NIH Chemical Genomics Center [NCGC] MLSCN Grant: None NCGC Assay Overview: This assay is a retest of actives identified from the Stat signaling pathway assay (PubChem AID 446). The Stat assay is cell-based and measures Interleukin 6 (IL-6) mediated modulation of a beta-lactamase reporter gene controlled by a STAT inducible element (SIE-bla cells, Invitrogen). IL-6 is a cytokine that signals via the JAK/STAT pathway and is implicated in cancer and inflammation. SIE-bla cells are induced by IL-6 at 40 pM EC50 and inhibited by the pan JAK inhibitor, 2-(1,1-Dimethylethyl)-9-fluoro-3,6-dihydro-7H-benz[h]-imidaz[4,5-f]isoquinolin-7-one, at approximately 10 nM IC50. Plated cells were incubated overnight and on the following day, stimulated with 40 pM IL-6 for 5 hrs. The assay was stimulated with an EC50 of IL-6 to retest inhibitors of STAT signaling.
# NCGC Assay Protocol Summary: Cells were trypsinized, washed in assay medium (AM, OPTI MEM with 0.5% fetal bovine serum, 0.1 mM nonessential amino acids, 1 mM sodium pyruvate, 10mM HEPES pH 7.3, 100U/ml penicillin, and 100 ug/ml streptomycin) and suspended at […] in AM. Approximately 2500 cells in 5 uL/well was dispensed into 1536-well plates and the cells were incubated overnight at 37 C. 23 nL of compound were delivered by a pin tool and 1 uL of IL-6 (40 pM final concentration in AM) was added. After plates were incubated at 37 C for 5 hrs, 1uL of detector mix (LiveBLAzerTM, Invitrogen) was added, the plates incubated at room temperature for 2.5 hrs, and fluorescence intensity at 460 and 530 nm emissions was measured at 405 nm excitation by an Envision (Perkin Elmer).
row,Compound,Potency
1,CC(C)[C@H](CO)Nc1nc(Nc2cccc(Cl)c2)c2ncn(C(C)C)c2n1,5.01 µM (active)
2,COc1ccc(C[C@@H]2C(=O)N[C@H](C)C(=O)N(C)[C@@H]3C(=O)N(C)[C@@H](Cc4ccc(O)c(c4)Oc4ccc(cc4)[C@H]3O)C(=O)N[C@@H](C)C(=O)N[C@H](C)C(=O)N2C)cc1,0.398 µM (active)
3,CC(C)C[C@H]1C(=O)N2CCC[C@H]2[C@]2(O)O[C@](NC(=O)[C@@H]3C=C4c5cccc6[nH]c(Br)c(c56)CC4N(C)C3)(C(C)C)C(=O)N12 (stereo partly specified),12.6 µM (active)
4,CCn1cnc2c(Nc3cccc(Cl)c3)nc(N[C@@H]3CCCC[C@H]3N)nc21,3.98 µM (active)
5,CC[C@@H]1CN2CCc3cc(OC)c(OC)cc3[C@H]2C[C@@H]1C[C@@H]1NCCc2cc(OC)c(OC)cc21,0.398 µM (active)
6,C[C@]1(C(=O)O)[C@@H]2CC[C@@H](O2)[C@@]1(C)C(=O)O,10 µM (active)
